# Literature values as cited in PubChem BioAssay AID977610.
# In all, about 3,600 compounds went through this assay and about 3,600 (100%) were called active. No cut-off is given here; in the data, nearly all actives have Ki up to about 18000 µM. So high a share suggests a set chosen from earlier hits. Some of the results follow. Numbered stars: 1 amine (or outer) side, 2 acyl side, 3 side chain; on linkers, the order of the positions; unused ones are H or OH. Where a SMILES comes first, the peptide text is derived from it. Square brackets hold non-standard residues; d marks the D form. Residues, ends and D or L forms follow the SMILES beside them. Peptide text beside a SMILES is read from it. [ ]: non-standard residue; d: D form. X2 = O=C([C@H](Cc1ccc(O[P+](O)(O)O)cc1)N[*:1])[*:2]; Orn(CH(NH2)2) = NC(N)NCCC[C@H](N)C(=O)O
# Experiment: PubChem AID 977610
# Settings: PDB protein-ligand complexes, literature Ki
compound,measurement,setting,value
C[C@@H]1N[C@@H](c2cn(-c3ccccc3)nn2)[C@H](O)[C@@H]1O,Ki,"protein: Alpha-L-fucosidase Fuc2970, PDB entry 4pee",0.0048 µM (active)
NCCCC[C@H](N[C@@H](CCc1ccccc1)C(=O)O)C(=O)N1CC=C[C@H]1C(=O)O,Ki,"protein: human somatic angiontensin-I converting enzyme N domain, PDB entry 2c6n",0.131 µM (active)
N[C@@H](CCc1cccnc1)[P+](O)(O)C[C@@H](Cc1ccccc1)C(=O)O,Ki,"protein: Aminopeptidase N, PDB entry 4qir",0.112 µM (active)
NCc1ccc(C[C@H](C[P+](O)(O)[C@@H](N)CCc2ccccc2)C(=O)O)cc1,Ki,"protein: Aminopeptidase N, PDB entry 4qhp",0.009 µM (active)
N[C@@H](CCc1ccccc1)[P+](O)(O)C[C@@H](Cc1ccccc1)C(O)O,Ki,"protein: Aminopeptidase N, PDB entry 4qme",0.302 µM (active)
NCc1cccc(C[C@H](C[P+](O)(O)[C@@H](N)CCc2ccccc2)C(=O)O)c1,Ki,"protein: Aminopeptidase N, PDB entry 4quo",0.012 µM (active)
O=C(O)c1cccc(-c2cnc([C@@H](O)CCCCCCc3ccccc3)o2)n1,Ki,"protein: Humanized Variant of Fatty Acid Amide Hydrolase (L192F, F194Y, A377T, S435N, I491V, V495M), PDB entry 3k7f",0.02 µM (active)
Cc1ccc(-c2cnc([C@@H](O)CCCCCCc3ccccc3)o2)nc1,Ki,"protein: Fatty-acid amide hydrolase 1 (L192F, F194Y, A377T, S435N, I491V, V495M mutation), PDB entry 4j5p",0.012 µM (active)
O=C(O)c1cccc(-c2cnc([C@@H](O)CCc3ccc(-c4ccccc4)cc3)o2)n1,Ki,"protein: Humanized Variant of Fatty Acid Amide Hydrolase (L192F, F194Y, A377T, S435N, I491V, V495M), PDB entry 3k83",0.022 µM (active)
O=C1CC(NC(=O)c2c(Cl)cccc2Cl)=CC=N1,Ki,"protein: Non-receptor tyrosine-protein kinase TYK2 (D1023N mutation), PDB entry 4gfo",0.24 µM (active)
same,Ki,"protein: Tyrosine-protein kinase JAK2, PDB entry 4gfm",0.06 µM (active)
CC(=O)N[C@@H](CCCNC(N)N)C(=O)N[C@@H](Cc1c[nH]c2ccccc12)C(=O)N[C@H]1CCCCCCCNC(=O)[C@@H]2CCCN2C(=O)[C@H](CCCNC(N)N)NC(=O)[C@H](C)NC(=O)[C@@H]2CCCN2C(=O)[C@H](Cc2ccccc2)NC1=O,Ki,"protein: Menin, PDB entry 4i80",0.0238 µM (active)
Oc1ccc(Br)cc1/C=C/S(O)(O)O,Ki,"protein: CARBONIC ANHYDRASE 2, PDB entry 4bcw",100 µM (active)
CC(C)C[C@@H](N)[C@H](O)C(=O)N[C@H](C(=O)N[C@H](C(=O)N[C@@H](CC(=O)O)C(=O)O)C(C)C)C(C)C,Ki,"protein: Glutamyl aminopeptidase, PDB entry 4kx8",0.074 µM (active)
O=[N+]([O-])c1ccc2n[nH]nc2c1,Ki,"protein: KEMP ELIMINASE HG3.17 (V6I, Q37K, K50Q, G82A, M84C, S89N, Q90F, T105I, A125T, T142N, T208M, S265T, F267M, W275A, R276F,, PDB entry 4bs0",2 µM (active)
H-SRWQTSII-OH,Ki,"protein: CFTR Associated Ligand (CAL) PDZ domain, PDB entry 4k6y",14.8 µM (active)
H-RWQDTRL-OH,Ki,"protein: CFTR Associated Ligand (CAL) PDZ domain, PDB entry 4k75",56.2 µM (active)
CSCC[C@H](NC(=O)[C@H](CO)NC(=O)[C@H](CCC(N)=O)NC(=O)[C@H](CCCN=C(N)N)NC(=O)[C@H](CS)NC(=O)[C@@H](N)[C@@H](C)O)C(=O)N[C@@H](CS)C(=O)N[C@H](C(=O)N[C@@H](C)C(=O)N[C@@H](CCCN=C(N)N)C(=O)O)[C@@H](C)O (tested in a mixture with another compound) (H-TCRQSMCTAR-OH),Ki,"protein: urokinase-type plasminogen activator (uPA), PDB entry 4mnv",11.6 µM (active)
CNc1nc2c(CC[C@H]3O[C@@H](OC)[C@H](O)[C@@H]3OC)c3nc(N)[nH]c(=O)c3cc2[nH]1,Ki,"protein: tRNA guanine transglycosylase (TGT), PDB entry 4kwo",0.353 µM (active)
Cc1nnc(CNCCN2C(O)c3cccc4c(N(C)C)ccc(c34)C2O)s1 (stereo not drawn),Ki,"protein: insect beta-N-acetyl-D-hexosaminidase OfHex1, PDB entry 3wmc",0.31 µM (active)
Cc1nnc(CNCCN2C(O)c3cccc4cccc(c34)C2O)s1 (stereo not drawn),Ki,"protein: insect beta-N-acetyl-D-hexosaminidase OfHex1, PDB entry 3wmb",4.28 µM (active)
CC(=O)N[C@@H](Cc1ccc(O[P+](O)(O)O)cc1)C(=O)N[C@H](C(=O)N1CCC[C@H]1C(=O)N[C@@H](CCC(=O)O)C(=O)N1CCC[C@H]1C(N)=O)[C@@H](C)O (Ac-[X2]TPEP-NH2),Ki,"protein: E3 ubiquitin-protein ligase CBL, PDB entry 4gpl",1.3 µM (active)
C=C1CS[C@H]([C@H](N)C(=O)O)N=C1C(=O)O,Ki,"protein: AmpC Beta-Lactamase, PDB entry 4okp",2000 µM (active)
N[C@H](C(=O)O)[C@@H]1N=C(C(=O)O)CCS1,Ki,"protein: AmpC Beta-Lactamase, PDB entry 4old",2000 µM (active)
Cc1ccc(NC(=O)c2cccc(C(F)(F)F)c2)cc1-c1ccc2nc(NC3CC3)ncc2c1,Ki,"protein: Mitogen-activated protein kinase 1 (Q103A, C164L mutation), PDB entry 4i5h",0.002 µM (active)
Cc1cccc(Nc2cc(S(O)(O)O)c(N)c3c2C(=O)c2ccccc2C3=O)c1,Ki,"protein: ecto-nucleoside triphosphate diphosphohydrolase 2, RnNTPDase2, PDB entry 4cd1",12.8 µM (active)
CCCCCC(=O)O[C@@H](CO)CO[P+](O)(O)OCC[N+](C)(C)C,Ki,"protein: Avermectin-sensitive glutamate-gated chloride channel GluCl alpha, PDB entry 4tnw",167 µM (active)
Nc1ncnc2c(CN3C[C@H](O)[C@H](O)[C@H]3CO)c[nH]c12,Ki,"protein: Inosine-adenosine-guanosine-nucleoside hydrolase, PDB entry 4i71",0.018 µM (active)
Nc1ncnc2c(CN3C[C@H](CSCC[C@H](N)C(=O)O)[C@@H](O)C3)c[nH]c12,Ki,"protein: 5'-methylthioadenosine/S-adenosylhomocysteine nucleosidase, PDB entry 4f3k",6.9e-05 µM (active)
Nc1ncnc2c([C@@H]3N[C@H](CO)[C@@H](O)[C@H]3O)c[nH]c12,Ki,"protein: Inosine-adenosine-guanosine-nucleoside hydrolase, PDB entry 4i72",0.0009 µM (active)
O=c1[nH]cnc2c(CN3C[C@H](O)[C@H](O)[C@H]3CO)csc12,Ki,"protein: Inosine-adenosine-guanosine-nucleoside hydrolase, PDB entry 4i73",0.19 µM (active)
same,Ki,"protein: Inosine-adenosine-guanosine-nucleoside hydrolase, PDB entry 4i74",0.19 µM (active)
CSCC[C@H](NC(=O)[C@H](C)N)C(=O)N[C@@H](CCCNC(N)N)C(=O)N[C@H](C(=O)O)C(C)C (H-AM[Orn(CH(NH2)2)]V-OH),Ki,"protein: E3 ubiquitin-protein ligase XIAP (C202A, C213G mutation), PDB entry 4j48",2.41 µM (active)
